The source made the active and inactive calls. Calls follow the shape of the dose curve; as a rule, active = well fitted curve in the direction sought with a large enough effect; inactive = no such curve, though single readings can be large or run the other way.

A short description of this experiment: Retest of LOPAC molecules that induce DNA re-replication in SW480 adenocarcinoma cells. To be noted: Hoechst DNA content imaging, 48 h; series mostly up to 45.1 µM. The text has this: NIH Molecular Libraries Probe Production Network [MLPCN] NIH Chemical Genomics Center [NCGC] MLPCN Grant: Fast Track K99 CA136555 Assay Provider: Melvin DePamphilis, NICHD, NIH Assay Overview Eukaryotic cells normally restrict genome duplication to once per cell division. When this process is aberrant, DNA re-replication occurs when cells reinitiate DNA replication before the first round of replication is complete. DNA re-replication induces the DNA damage response, arrests cell proliferation, and triggers apoptosis. The cell cycle components cyclin A, Cdt-1, Cdc6 and geminin are critical regulators of this process and their misregulation results in DNA re-replication in normal and cancer cells. To identify compounds that induce re-replication in normal cells, an image-based assay was used to measure DNA content of nuclei, as detected by the fluorescent DNA binding dye, Hoechst. Cell nuclei were imaged by a fluorescence scanning plate imager and compounds that induce DNA re-replication were identified by the increase of nuclei with elevated fluorescence intensity.
Assay Protocol Summary For screening, 250 cells in 5 uL/well were dispensed into black clear 1536-well plates (Aurora) using a solenoid-based dispenser. Following transfer of 23 nL compound or DMSO vehicle by a pin tool, the plates were incubated 48 hr at 37 C and 5% CO2. After addition of 1 uL/well Hoescht stain, the plates were incubated 40 min at 37 C, 5% CO2 and total intensity of fluorescent objects (nuclei) were enumerated by an Acumen Explorer Ex3 (TTP LabTech) fluorescence scanning plate imager (405 nm excitation, 500-530 nm emission). Keywords: NIH Roadmap, MLPCN, MLI, MLSMR, qHTS, NCGC, DNA replication, cancer
`COc1cc2c(c(OC)c1OC)-c1ccc(OC)c(=O)cc1[C@@H](NC(C)=O)CC2`: the Potency was 33.7 nM (active). With `C=C(C)[C@H]1Cc2c(ccc3c2O[C@@H]2COc4cc(OC)c(OC)cc4[C@@H]2C3=O)O1` the figure was 1070 nM (active). With `CC(C)NP(=O)(NC(C)C)OP(=O)(NC(C)C)NC(C)C` the entry was “inactive”.

The values are drawn from PubChem BioAssay AID493165 (National Center for Advancing Translational Sciences (NCATS), 2011).
